Test results published in the supplement of paper PMC6555819.

Columns and labels:
Assay in all cases: PBM binding z-score (relative to random genomic background probes); higher = stronger binding; sequences stand for … in GC…GCGATTGACAGCGTAGAATGAAGG
[1] = test system: FXR:RXRa (NR concentration 270 nM, RXRa partner concentration 90 nM)
How it was run: (§1)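 Regression normalization was applied to scanned fluorescence from custom Agilent 4×180K protein-binding microarrays. Before scanning, arrays were incubated 1 h with ligand-free nuclear receptor dimers, and binding was detected with antibodies against each partner (one per run). Binding z-scores use the random background probes as reference.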

[2] = test system: LXRa:RXRa (NR concentration 270 nM, RXRa partner concentration 90 nM)
How it was run: as §1

[3] = test system: LXRa homodimer (NR concentration 270 nM)
How it was run: as §1

[4] = test system: LXRb:RXRa (NR concentration 270 nM, RXRa partner concentration 90 nM)
How it was run: as §1

[5] = test system: LXRb homodimer (NR concentration 270 nM)
How it was run: as §1

[6] = test system: PPARa:RXRa (NR concentration 270 nM, RXRa partner concentration 90 nM)
How it was run: as §1

[7] = test system: PPARg:RXRa (NR concentration 180 nM, RXRa partner concentration 90 nM)
How it was run: as §1

[8] = test system: PPARg:RXRa 270nM:90nM, anti-RXR (NR concentration 270 nM, RXRa partner concentration 90 nM)
How it was run: as §1

[9] = test system: PPARg:RXRa 30nM:10nM, anti-RXR (NR concentration 30 nM, RXRa partner concentration 10 nM)
How it was run: as §1

[10] = test system: PPARg:RXRa 90nM:30nM, anti-RXR (NR concentration 90 nM, RXRa partner concentration 30 nM)
How it was run: as §1

| Sequence | PBM binding z-score [1] | PBM binding z-score [2] | PBM binding z-score [3] | PBM binding z-score [4] | PBM binding z-score [5] | PBM binding z-score [6] | PBM binding z-score [7] | PBM binding z-score [8] | PBM binding z-score [9] | PBM binding z-score [10] |
| --- | --- | --- | --- | --- | --- | --- | --- | --- | --- | --- |
| TATACAGGGTCAAAGGCCAGAATACGAATGTCGA | 6.57 | 5.89 | 2.16 | 4.62 | 2.29 | 5.89 | 7.8 | 7.19 | 5.21 | 7.33 |
| CGAACTAGGTCATCAAGGACAGTGAATACATTGA | 3.45 | 2.23 | 0.477 | 1.76 | -0.245 | 4.53 | 7.15 | 6.3 | 3.43 | 5.6 |
| ACTCGGAGGACAAGGGTCAGAGCTACGCCAGTGA | 2 | 1.9 | -0.11 | 1.6 | -0.535 | 3.37 | 4.49 | 4.83 | 2.75 | 4.25 |
| ACAGACAGGTGATGAAGTTAACTCAGGCTATCAT | -0.177 | -0.305 | -0.307 | -0.225 | -0.182 | -0.03 | 0.514 | -0.0899 | -0.051 | -0.038 |
| TCTCGGAGCACACGAAGGTCAGAGCTTTCCAGAG | 0.286 | 0.742 | -0.215 | 0.706 | -1.73 | 1.7 | 0.118 | 1.06 | 1.04 | 0.995 |
| GCTGCTAGGTCAGGTTGTTCAGCTAACGGGTACG | 1.07 | 0.82 | -0.00729 | 0.433 | -0.427 | 1.29 | 0.414 | 1.18 | -0.403 | 0.471 |
| CCTTACGAGTCAAGGTTATAGCACGGGTGGTACG | 0.585 | 0.946 | -0.0296 | 0.739 | 0.332 | 1.28 | 0.716 | 0.135 | -0.0857 | -0.0269 |
| TCATATAGGTAAACAGTTGAAAGTCCGTAAGTTA | 1.56 | 1.2 | 0.508 | 1.15 | 0.267 | 1.76 | 1.53 | 2.91 | 3.95 | 3.49 |
| GGTACGAGGGCATTCGAGTTGATAGCATGGCGAT | 1.45 | 1.69 | -0.269 | 0.123 | -0.742 | 0.926 | 0.726 | 0.262 | -0.638 | 0.0723 |
| CGAACAAGGTCAGAACAGGACAGTGAAGGATGAT | 4.33 | 3.42 | 0.289 | 2.42 | 0.289 | 3.91 | 3.09 | 3.2 | 1.12 | 1.95 |
| ATACCAAGGTGACCGTGAGGTCGTTGATACTAAC | 3.38 | 2.05 | 0.765 | 2.02 | -0.023 | 2.4 | 1.44 | 1.39 | 0.228 | 0.726 |
| CGAAATAGGTCATTGACAGGACAGTGAATAGTAA | 6.1 | 5.06 | 1.3 | 3.58 | 0.828 | 5.64 | 6.83 | 6.73 | 4.21 | 6.12 |
| AGAACGAGGGCACGCTGAGTTGATAGCCGAGTAG | 0.799 | 0.509 | -0.574 | 0.154 | -0.961 | 2.17 | 2.04 | 1.7 | -0.0721 | 0.936 |
| CCTAGGAGGACAACAGGAGGTCAGAGCTGCCAGA | 1.35 | 2.17 | 2.05 | 1.53 | -0.406 | 2.1 | 0.818 | 0.597 | -0.229 | 0.192 |
| CCTAGTTGGTCACGAGGTCACACACCGGATATGA | 4.38 | 3.84 | 2.36 | 3.94 | 0.56 | 5 | 5.28 | 4.91 | 2.28 | 3.65 |
| CCGACTGGGGCAGATAGGTTACCATACCATCCGG | -0.431 | -0.25 | 0.171 | -0.154 | -1.16 | 0.179 | 0.914 | 0.44 | -0.164 | -0.0542 |
| AGAAAGAGGGCAATGAGTTGATAGCACGGGTGGC | 0.593 | 0.892 | 0.104 | 0.387 | 0.472 | 1.55 | 1.23 | 0.938 | 0.0317 | 0.591 |
| ATATGTAGGTTAAGGGTCATTCAAGTTGGTTCGC | 5.1 | 5.2 | 2.81 | 4.68 | 1.33 | 6.53 | 11.5 | 9.66 | 9.8 | 10.8 |
| GCTCGGAGGACAACGTCAGAGCTTTGTCCGTAGA | -0.816 | -1.18 | -1 | -1.15 | -1.11 | -0.78 | -0.651 | -1.1 | -1.29 | -1.22 |
